According to PubChem BioAssay:
For part of these data: Potency and affinity values are given separately. Calls of active or inactive are those of the source.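 Rule for the calls, unless noted: active = fitted half-maximal concentration within the tested dose range, moderate curve steepness, a statistically real signal drop, and little compound fluorescence or tag-binding interference; inactive = the rest.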

Columns and labels:
[1] = biological target: Cell division control protein 42 homolog (Homo sapiens) (UniProt P60953); assay: inhibition of fluorescent GTP binding to constitutively active Cdc42 – biochemical, multiplex bead flow cytometry, Bodipy-FL-GTP, dose response (AID 1333)
Cell division control protein 42 homolog (Homo sapiens), sequence (P60953 whole entry, looked up): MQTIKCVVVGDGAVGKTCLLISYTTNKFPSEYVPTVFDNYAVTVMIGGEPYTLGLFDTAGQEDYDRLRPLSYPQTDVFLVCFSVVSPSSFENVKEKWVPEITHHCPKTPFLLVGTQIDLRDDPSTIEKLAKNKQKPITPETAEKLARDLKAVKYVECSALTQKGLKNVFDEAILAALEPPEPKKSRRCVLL

[2] = biological target: Cell division control protein 42 homolog (Homo sapiens) (UniProt P60953); assay: inhibition of fluorescent GTP binding to wildtype Cdc42 – biochemical, multiplex bead flow cytometry, Bodipy-FL-GTP, dose response (AID 1334;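 active = fitted half-maximal concentration within the tested range, moderate curve steepness, significant signal drop, and little compound fluorescence or bead-linkage interference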); conditions: bead-based flow cytometry, Bodipy-FL-GTP binding to GST-Cdc42; at 100 µM (top of the series) unless noted
[3] = biological target: GTPase HRas (Homo sapiens) (UniProt P01112); assay: Ras wt fluorescent GTP loading blockade – biochemical, wildtype, multiplex bead flow cytometry, dose response (AID 1335;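 active = fitted half-maximal concentration within 10 nM to 100 µM, steepness 0.5 to 2, significant signal drop, low assay interference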); conditions: bead-based flow cytometry, Bodipy-GTP binding to GST-Ras; at 100 µM (top of the series) unless noted
GTPase HRas (Homo sapiens), sequence (P01112 whole entry, looked up): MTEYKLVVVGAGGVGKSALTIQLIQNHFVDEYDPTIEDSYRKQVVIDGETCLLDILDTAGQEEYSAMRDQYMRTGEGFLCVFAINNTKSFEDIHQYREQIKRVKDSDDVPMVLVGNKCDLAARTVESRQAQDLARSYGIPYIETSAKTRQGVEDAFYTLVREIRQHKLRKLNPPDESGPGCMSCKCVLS

[4] = system: Ras-related protein Rab-7a (dog), GTP binding; assay: blockers of fluorescent GTP binding to Rab7 – biochemical, wildtype, multiplex bead flow cytometry, dose response (AID 1336; call rule not given here)
[5] = biological target: GTPase HRas (Homo sapiens) (UniProt P01112); assay: blockade of GTP loading onto mutant Ras – biochemical, activated mutant, multiplex bead flow cytometry, dose response (AID 1341;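 active = dose-response curve with midpoint inside the tested range, moderate steepness, significant amplitude and little compound fluorescence or bead-attachment interference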;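 note: GST-tagged constitutively activated Ras mutant immobilized on beads and multiplexed with other GTPases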)
[6] = biological target: Ras-related C3 botulinum toxin substrate 1 (Homo sapiens) (UniProt P63000); assay: inhibition of wildtype Rac1 nucleotide loading – biochemical, multiplex bead flow cytometry, dose response (AID 1340;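 active = dose curve with midpoint inside tested range, moderate steepness, plateau gap beyond fit error, low compound glow and bead-link interference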); conditions: GST-Rac1 beads, Bodipy-FL-GTP binding; at 100 µM (top of the series) unless noted
[7] = hit retest on RPL19A-GFP reporter strain – cell-based, S. cerevisiae, flow cytometry, cherry picks, mother/daughter gates, confirmation (AID 2270;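 active = GFP response below 50% of the DMSO control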); conditions: 3 h, at 10 µM, stronger effect = lower value, 100 = same GFP as DMSO wells
[8] = yeast TOR pathway reporter LAP4-GFP change – cell-based, cherry picks, flow cytometry, mother/daughter gates, confirmation (AID 2271;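 active = GFP response above 150% of the DMSO control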;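 note: ratio of sample to DMSO plate mean so 100% equals DMSO level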); conditions: S. cerevisiae LAP4-GFP strain, 3 h, at 10 µM, stronger effect = higher value, 100 means same as DMSO control
[9] = TOR pathway reporter MEP2-GFP, retest of hits – S. cerevisiae, flow cytometry GFP, cherry picks, confirmation (AID 2272;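 active = GFP response above 150% of the DMSO control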;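 note: ratio of well signal to plate DMSO mean so 100% equals DMSO level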); conditions: S. cerevisiae MEP2-GFP strain, 3 h, at 10 µM, stronger effect = higher value
[10] = yeast AGP1-GFP fluorescence change, single-dose – cell-based, flow cytometry, S. cerevisiae, cherry picks, confirmation (AID 2273;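 active = GFP response above 150% of the DMSO level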;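 note: median GFP channel fluorescence over the whole cell population gate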); conditions: S. cerevisiae AGP1-GFP strain, 3 h, at 10 µM
[11] = TOR pathway CIT2 reporter hit retest – S. cerevisiae, GFP fusion, cherry picks, mother/daughter gates, confirmation (AID 2274;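 active = GFP response above 150% of the DMSO level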); conditions: S. cerevisiae CIT2-GFP strain, flow cytometry, 3 h, at 10 µM, stronger effect = higher value
[12] = measured here: daughter cell gate
[13] = measured here: mother cell gate
[14] = measured here: daughter cell gate response
[15] = measured here: mother cell gate response

Structure (SMILES) | outcome [1] | fluorescence, percent of control (lower = inhibition) [2] | GTP binding, percent of control [3] | outcome [4] | outcome [5] | GTP binding signal, raw median fluorescence (lower = inhibition) (MCF (arbitrary fluorescence units)) [6] | GFP response vs DMSO [7] | GFP response vs DMSO [7, 12] | GFP response vs DMSO [7, 13] | GFP response relative to DMSO [8] | GFP response relative to DMSO [8, 14] | GFP response relative to DMSO [8, 15] | GFP response vs DMSO [9] | GFP response, % of DMSO [10] | GFP response, % of DMSO [11] | GFP response, % of DMSO [11, 12] | GFP response, % of DMSO [11, 13]
O=C1/C(=C\c2cccnc2)Sc2ccccc21 | inactive | 29.1% | 62.4% | inactive | inactive |  |  |  |  |  |  |  |  |  |  |  | 
CCOC(=O)CN(C(=O)CSc1nnc2c(n1)[nH]c1ccc(OC)cc12)c1ccc(F)cc1 | inactive | 47.9% | 58.9% | inactive | inactive |  |  |  |  |  |  |  |  |  |  |  | 
O=C(COC(=O)C1(c2ccccc2F)CCCC1)Nc1ncc(C(F)(F)F)cc1Cl | inactive | 47.6% | 60.4% | inactive | inactive | 194 |  |  |  |  |  |  |  |  |  |  | 
COc1ccc(-c2nnc(SCC(=O)c3cccs3)o2)cc1 | inactive | 94.6% | 141% | inactive | inactive |  |  |  |  |  |  |  |  |  |  |  | 
COc1cc(C)c2c(c1C=O)Oc1c(c(C)c(O)c3c1C(O)OC3=O)OC2=O (stereo not drawn) | inactive | 54.3% | 102% | inactive | inactive | 135 |  |  |  |  |  |  |  |  |  |  | 
CCOC(=O)N1CCN(C(=O)CCc2ccc(S(=O)(=O)NCCc3ccccc3)cc2)CC1 | inactive | 48.3% | 57.7% | inactive | inactive | 0 | 99.3% (inactive) | 100% | 97.8% | 95.3% (inactive) | 99% | 94.4% | 101% (inactive) | 108% (inactive) | 100% (inactive) | 101% | 100%
Cc1cc(C)c(C(=O)Cn2cnc3cc([N+](=O)[O-])ccc3c2=O)cc1C | inactive | 34% | 74.6% | inactive | inactive | 161 | 100% (inactive) | 101% | 99.8% | 89.4% (inactive) | 88.2% | 91.3% | 99.3% (inactive) | 102% (inactive) | 97.2% (inactive) | 97.6% | 98.2%
Oc1ccc2ccccc2c1/C=N/Nc1nnc(-c2ncc[nH]2)c2ccccc12 | inactive | 44% | 59.7% | inactive | inactive | 138 | 108% (inactive) | 91.9% | 108% | 123% (inactive) | 119% | 128% | 137% (inactive) | 95.9% (inactive) | 162% (active) | 114% | 205%
